Six1-Eya2 inh – qHTS Assay for Inhibitors of the Six1/Eya2 Interaction | Homeobox protein SIX1 (Homo sapiens) + Protein phosphatase EYA2 (Homo sapiens), … | AlphaScreen GST-Six1/His-Eya2 binding, biochemical; active compounds read low | activity change, % (no concentration beside the values) | 0.56% of 360,000 active; in the data active = activity change below about -65%; inconclusive = mostly about -30% to -63%; also: % is scaled to controls: 0 for no effect and ±100 for the full control effect
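AlphaScreen with GST-Six1 and His-Eya2 (5X mix: 250 nM and 500 nM), glutathione donor and nickel acceptor beads; buffer 50 mM Tris pH 8.0, 300 mM NaCl, 1 mM TCEP; 1 h at 37 C in the dark.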
BAZ2B block – qHTS Assay for Inhibitors of BAZ2B; AlphaScreen BAZ2B-H3K14Ac peptide displacement; Potency, µM (doses to about 114 µM), for the others: at the top dose activity change, negative = inhibition, most hits filed as inhibitors; 4.4% of 360,000 active; AID 504333, 2011; also: potency is read from the fitted curve at half-maximal effect; % is scaled to controls: 0 for no effect and ±100 for the full control effect; nearly all actives have a fitted effect of over 60% in size
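In this displacement format the biotinylated H3(5-23) peptide acetylated at Lys14 serves as ligand at 50 nM, with BAZ2B at 50 nM in PBS pH 7.4 containing 0.01% Tween-20. Donor and acceptor beads are 10 ug/mL final.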
TDP1 inh – qHTS Assay for Inhibitors of Tyrosyl-DNA Phosphodiesterase (TDP1); recombinant TDP1, AlphaScreen DNA substrate cleavage; Potency, µM (doses to about 130 µM), for inactives: top-dose activity change, negative = inhibition, most hits filed as inhibitors; 0.28% of 350,000 active; also: potency is read from the fitted curve at half-maximal effect; % is scaled to controls: 0 for no effect and ±100 for the full control effect; nearly all actives have a fitted effect of over 40% in size
Target sequence (Q9NUW8 whole entry, looked up): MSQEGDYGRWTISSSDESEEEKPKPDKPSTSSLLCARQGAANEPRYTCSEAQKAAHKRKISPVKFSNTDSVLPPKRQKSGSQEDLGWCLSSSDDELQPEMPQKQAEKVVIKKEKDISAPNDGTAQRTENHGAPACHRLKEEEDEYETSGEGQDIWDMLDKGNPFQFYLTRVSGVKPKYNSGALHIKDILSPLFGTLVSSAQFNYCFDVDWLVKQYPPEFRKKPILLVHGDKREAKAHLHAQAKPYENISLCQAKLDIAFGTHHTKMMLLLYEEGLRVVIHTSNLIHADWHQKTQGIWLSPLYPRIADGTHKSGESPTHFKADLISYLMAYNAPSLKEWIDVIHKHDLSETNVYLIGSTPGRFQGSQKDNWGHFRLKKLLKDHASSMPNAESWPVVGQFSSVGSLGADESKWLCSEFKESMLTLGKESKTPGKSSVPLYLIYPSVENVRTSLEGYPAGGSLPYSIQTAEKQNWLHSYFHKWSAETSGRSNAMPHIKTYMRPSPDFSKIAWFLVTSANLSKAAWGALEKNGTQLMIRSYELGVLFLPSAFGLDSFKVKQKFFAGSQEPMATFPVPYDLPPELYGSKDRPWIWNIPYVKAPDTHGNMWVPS
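Recombinant human Tdp1 (E. coli-expressed, 1 nM final) preincubated with compounds 15 min at room temperature, then 5'-biotin/3'-phosphotyrosine-FITC DNA substrate (15 nM final) added for 5 min. AlphaScreen beads (10 ug/ml final) added 10 min; cleavage lowers signal.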
JMJD2A Tudor inh – qHTS Assay for Inhibitors of JMJD2A-Tudor Domain; AlphaScreen JMJD2A-Tudor / H3K4me3 peptide binding; Potency, µM (highest dose often 114 µM), inactives show top-dose activity change, negative = inhibition, usual class: inhibitors; 4.4% of 390,000 active; also: potency is read from the fitted curve at half-maximal effect; % is scaled to controls: 0 for no effect and ±100 for the full control effect; nearly all actives have a fitted effect of over 50% in size
HP1b chromo inh – HTS for Inhibitors of HP1-beta Chromodomain Interactions with Methylated Histone Tails; Potency, µM (series often up to 114 µM), inactives show top-dose activity change, negative = inhibition, actives largely listed as inhibitors; Chromobox protein homolog 1 (Homo sapiens), P83916; AlphaScreen HP1-beta / biotin-H3K9me3 peptide binding; 0.56% of 390,000 active; also: potency is read from the fitted curve at half-maximal effect; nearly all actives have a fitted effect of over 70% in size
Target sequence (P83916 whole entry, looked up): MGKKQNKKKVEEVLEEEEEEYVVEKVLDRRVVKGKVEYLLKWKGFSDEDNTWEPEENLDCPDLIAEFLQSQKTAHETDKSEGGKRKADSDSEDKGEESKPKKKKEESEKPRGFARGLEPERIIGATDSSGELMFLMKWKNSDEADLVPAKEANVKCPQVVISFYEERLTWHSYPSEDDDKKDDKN
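HP1-beta protein (50 nM final) preincubated 30 min at room temperature with biotinylated H3(1-18)K9me3 peptide (50 nM) in PBS pH 7.4, 0.01% Tween-20, then compound added for 30 min. AlphaScreen streptavidin donor/nickel chelate acceptor beads (10 ug/mL final), 30 min dark, luminescence read.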
CtBP-E1A blk – qHTS Assay for Inhibitors of the CtBP/E1A Interaction | 0.49% of 340,000 active | activity change, % (no concentration beside the values) | CtBP / adenovirus E1A interaction (AlphaScreen) | AID 651724, 2012 | AlphaScreen GST-E1A/His-CtBP binding, 1536-well; active compounds read low; in the data active = activity change below about -65%; inconclusive = mostly about -30% to -63%; also: % is scaled to controls: 0 for no effect and ±100 for the full control effect
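Protein mix (5X: 125 nM each GST-E1A, His-CtBP) was incubated with pinned compound 2 h at 37 deg C in dark, in 50 mM Tris pH 8.0 buffer with 300 mM NaCl. Glutathione donor and nickel acceptor beads followed; AlphaScreen signal read after 1 h.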
Starred values were filed as active, the others as inactive; ? = inconclusive; / = not tested or not shown; ! = repeats disagree; [ ] = dose if it differs, or a comment. Most compounds without a hit are left out; they make up all but 5.3% or so of the library. Unless noted, calls follow the shape of the dose curve; as a rule, active = well fitted inhibition curve with a large enough effect; inconclusive = small, poorly fitted or top-dose-only effect; inactive = no such curve, though single readings can be large or run the other way.

SMILES | Six1-Eya2 inh | BAZ2B block | TDP1 inh | JMJD2A Tudor inh | HP1b chromo inh | CtBP-E1A blk
CCCCC(CC)CNC(=O)Cc1ccc(-n2c(=O)[nH]c3ccccc3c2=O)cc1 (stereo not drawn) | / | 0.5% | -4.4% | -6.7% | 17.0% | /
CCOc1ccc(CN2CCC(Cc3ccccc3)CC2)cc1 | 2.8 | ? | / | 25.1µM* | ? | /
CCN(CC)c1ccc(NC(=O)CCc2nc3cccnc3n2Cc2cccs2)c(C)c1 | / | ? | 3.8% | 20µM* | -15.0% | /
CCOC(=O)c1ccc(CN(Cc2ccccc2C)S(=O)(=O)c2ccc(C(C)(C)C)cc2)cc1 | / | 13.1% | 2.6% | 2.1% | 23.5% | /
COc1ccc(NC(=O)c2cc3ccccc3cc2OC)cc1 | 14.8 | 5.6% | / | ? | ? | 0.0
Cc1nn(-c2ccccc2)c(N)c1N=Nc1cccnc1 | 6.3 | -35.7% | 2.5% | ? | 7.5% | /
O=C(c1ccc(N2C(=O)C3CCCCC3C2=O)cc1)N1CCCCC1 (stereo not drawn) | 3.9 | 7.5% | 5.6% | -8.6% | 26.6% | 2.8
Cn1c(SCc2c(F)cccc2Cl)nc2c(c1=O)SCC2 | -22.1 | 28.2µM* | 8.2% | ? | -26.7% | -4.9
Cc1ccc(Cl)c(OCCCCN(C)Cc2ccccc2)c1 | 3.3 | -34.8% | 2.0% | 2.82µM* | -35.8% | 8.2
CC(=O)c1n[nH]nc1NC(=O)c1ccccc1 | -14.2 | 50.1µM* | 3.0% | 20µM* | 5.6% | -21.2
COc1cccc(OCCn2ccnc2)c1 | -0.4 | 7.0% | 0.0% | -12.8% | 24.3% | 6.3
CCC1CCC(N2CCN(c3ccc([N+](=O)[O-])cc3)CC2)CC1 (stereo not drawn) | -25.0 | 70.8µM* | / | ? | -0.6% | ?
CC(C)C(=O)Nc1ccc(NC(=O)c2ccccn2)cn1 | -0.8 | -5.4% | 1.0% | ? | 14.1% | -1.9
OC1CCN(Cc2cccc(Oc3ccccc3)c2)CC1 | 5.8 | 0.9% | 3.0% | -9.0% | 16.8% | 25.6
O=C(CCl)Nc1nc(-c2ccco2)c(-c2ccco2)s1 | -25.1 | 50.1µM* | 2.8% | ? | ? | -17.7
c1ccc(CCN(Cc2ccccc2)C2CCN(C3CCCC3)CC2)cc1 | -1.8 | 50.1µM* | -2.7% | 2.24µM* | ? | -17.8
CCOC(=O)c1nc(Nc2ccc(C(=O)OCC(C)C)cc2)c2ccccc2n1 | / | -1.2% | / | -4.5% | 38.2% | /
CCOCCCNC(=O)C1CCN(c2cc(C)nc3c(-c4ccc(Cl)cc4)c(C)nn23)CC1 | / | 0.7% | 2.3% | -2.0% | 21.6% | /
CCOc1ccc(Nc2cc3n(c(=O)n2)CCc2cc(OC)c(OC)cc2-3)cc1 | -84.0* | -27.0% | / | -18.1% | -2.1% | -5.3
C=CCOc1cccc(C(=O)N2CCCC(Nc3ccc4c(c3)OCCO4)C2)c1 (stereo not drawn) | -19.7 | 44.7µM* | 10.3% | ? | -13.5% | -3.3
C#CCOCCOCCOCCNc1nc(N2CCN(C(=O)[C@H](CCC(=O)O)n3cc(C(N)CO)nn3)CC2)nc(N2CCN(C(=O)[C@H](CCC(=O)O)n3cc(C(N)CO)nn3)CC2)n1 (stereo partly drawn) | / | 14.1µM* | -1.2% | / | / | /
CCOC(=O)CCN1C(=O)[C@H]2[C@@H]3[C@H](O)[C@H](O)CC(=O)[C@H]3CC[C@H]2C1=O | / | / | 9.0%[21 µM] | / | / | /
CCN(CC)c1ccc(C(=O)NCc2nc3cccnc3n2Cc2ccc(C)cc2)cc1 | / | -33.1% | 9.9% | ? | 11.2%[57 µM] | /
CN1CCN(S(=O)(=O)c2ccccc2)CC1 | 0.8 | -4.5% | 0.5% | -17.7% | 22.3% | 5.0
COc1cc(CN2CCN(Cc3cccc(OC)c3OC)CC2)cc(OC)c1 | -4.2 | 17.8µM* | / | 3.98µM* | 35.5µM* | -1.1
SMILES | Six1-Eya2 inh | BAZ2B block | TDP1 inh | JMJD2A Tudor inh | HP1b chromo inh | CtBP-E1A blk
Cc1cc(NS(=O)(=O)c2ccc(NC(=O)COc3ccc(Br)cc3)cc2)nc(C)n1 | -2.1 | -21.8% | 1.4% | 20µM* | 2.0% | ?
Cc1ccc(NC(=O)CN(C)S(=O)(=O)c2ccc3c(c2)n(C)c(=O)c(=O)n3C)cc1F | / | 5.3% | 1.3% | -2.3% | 39.2% | /
COc1cccc(CNC(=O)c2c3c(nc4ccccc24)C(=O)N(C2CCCCC2)C3)c1 | / | -18.0% | 7.1% | -19.7% | 30.7% | /
N[C@@H](Cc1ccc(O)c(O)c1)C(=O)O | ? | / | / | 39.8µM* | 20µM* | -25.0
CCOc1cc(N2CCOCC2)c(OCC)cc1NC(=O)CN1CCCC1 | 5.2 | 12.6µM* | -7.9% | ? | 4.1% | -8.2
O=C1c2ccccc2C(=O)c2c(O)c(O)cc(O)c21 | -11.3 | / | ? | 22.4µM* | 11.2µM* | ?
Cc1ccc2nc(Cl)c3cc(C(=O)N(C)C4CCCCC4)sc3c2c1 | / | -1.3% | -6.4% | -2.0% | 34.7% | /
O=[S+]([O-])(/C=C/c1nc(Nc2cc(F)cc(F)c2)c2ncn(CC(F)F)c2n1)c1ccccc1 | / | / | 0.0% | -15.1% | / | /
O=C(CN1CCCCC1)Nc1ccc(F)c(Cl)c1 | 1.4 | 2.4% | -2.1% | 5.3% | 20.8% | 0.2
Cc1c(-c2n[nH]c(=S)n2-c2ccc(C(F)(F)F)cc2)nnn1-c1ccccc1 | 1.0 | -2.5% | 5.5% | ? | -5.6% | 4.6
Cc1cc2c(s1)c1cnn(Cc3c(F)cc(F)cc3F)c(=O)c1n2C | / | / | / | -19.2% | / | /
COc1ccc(NS(=O)(=O)c2cc3c(cc2C)N(C)CCO3)cc1 | -0.6 | 50.1µM* | / | ? | -12.5% | -8.6
CCOC(=O)C(Cc1ccccc1)C(=O)Nc1ccc(N(CC)CC)cc1 (stereo not drawn) | ? | ? | 5.3% | 50.1µM* | ? | -28.6
COc1ccc(N2C(=O)CC(Sc3n[nH]c(-c4ccccc4)n3)C2=O)cc1 (stereo not drawn) | -0.5 | -12.3% | 9.5% | 5.01µM* | ? | -0.8
OCn1ncn(-c2ccccc2)c1=S | 1.9 | -12.2% | / | 35.5µM* | 18.5% | 4.9
Cc1ccc2nc(N(CCCN(C)C)C(=O)c3sc4ccccc4c3Cl)sc2c1 | ? | ? | 5.7% | 44.7µM* | ? | -26.8

Compound activity as filed in PubChem.
